We go through 19 sequences from publication PMC5700166.

Common to all, as to test: protein-binding microarray (PBM); PBM: ~300 nM protein, 6 mM HEPES pH 7.8, 80 mM KCl, 0.5 mM EDTA, 0.5 mM EGTA, 6% glycerol, 35 ng/ul poly-dIdC, 1% milk, 1 h, room temperature; Ap Aiptasia and Nv Nematostella (sea anemones) / Co Capsaspora / Aq Amphimedon (sponge) / Dm Drosophila / Hu human; RHD is the Rel homology domain; high values mean tight binding
What all share (conditions): dsDNA, one strand shown

Experiment [1] concerns the target T1, GST-Ap-NF-kB RHD (Exaiptasia pallida (Aiptasia), UniProt A0A913YAJ5 2-422).
T1 sequence: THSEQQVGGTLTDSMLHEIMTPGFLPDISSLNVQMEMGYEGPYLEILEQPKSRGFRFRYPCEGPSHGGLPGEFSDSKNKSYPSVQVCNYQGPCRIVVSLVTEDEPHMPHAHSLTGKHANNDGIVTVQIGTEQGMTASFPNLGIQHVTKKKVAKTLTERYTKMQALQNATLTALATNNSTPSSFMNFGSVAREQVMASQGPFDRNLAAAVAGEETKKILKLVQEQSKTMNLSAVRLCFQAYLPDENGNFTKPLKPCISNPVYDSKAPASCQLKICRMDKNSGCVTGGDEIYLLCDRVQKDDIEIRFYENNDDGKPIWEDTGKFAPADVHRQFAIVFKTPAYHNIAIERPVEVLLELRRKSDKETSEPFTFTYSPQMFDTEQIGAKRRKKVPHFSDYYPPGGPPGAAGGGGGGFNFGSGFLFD

In experiment [2] the target is T2, GST-Nv-NF-kB (Cys allele) (Nematostella vectensis, UniProt E5G601 2-411).
T2 sequence: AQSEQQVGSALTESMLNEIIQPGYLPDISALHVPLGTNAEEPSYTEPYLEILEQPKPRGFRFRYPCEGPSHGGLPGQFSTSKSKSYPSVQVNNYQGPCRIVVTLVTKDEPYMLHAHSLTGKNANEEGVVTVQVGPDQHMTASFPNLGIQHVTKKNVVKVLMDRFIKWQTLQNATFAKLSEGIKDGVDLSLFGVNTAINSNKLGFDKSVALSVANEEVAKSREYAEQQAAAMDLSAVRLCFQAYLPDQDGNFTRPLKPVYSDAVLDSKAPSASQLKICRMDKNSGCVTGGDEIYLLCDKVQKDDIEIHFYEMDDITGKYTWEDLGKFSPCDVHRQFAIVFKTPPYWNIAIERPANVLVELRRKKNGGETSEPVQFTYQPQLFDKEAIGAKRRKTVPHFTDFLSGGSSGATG

The target of experiment [3] is T3, GST-Nv-NF-kB (Ser allele) (Nematostella vectensis, UniProt A7UNT2 2-411).
T3 sequence: T2 sequence with Q21R, C66S, S207N, E215Q, V217A, E225K, A268E, D399E

Experiment [4] deals with T4, GST-Co-NF-kB (Capsaspora owczarzaki, UniProt F1ARL5 200-546).
T4 sequence: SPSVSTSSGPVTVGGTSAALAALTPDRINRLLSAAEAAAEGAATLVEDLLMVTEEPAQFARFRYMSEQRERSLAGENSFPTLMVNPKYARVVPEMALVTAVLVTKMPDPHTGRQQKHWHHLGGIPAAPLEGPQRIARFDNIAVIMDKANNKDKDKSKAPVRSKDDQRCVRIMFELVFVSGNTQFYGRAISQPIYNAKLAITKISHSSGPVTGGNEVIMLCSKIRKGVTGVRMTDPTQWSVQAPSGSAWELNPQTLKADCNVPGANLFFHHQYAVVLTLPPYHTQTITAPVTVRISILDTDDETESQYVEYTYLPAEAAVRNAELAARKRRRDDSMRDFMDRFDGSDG

Experiment [5] deals with T5, GST-Dm-Relish (Drosophila melanogaster, UniProt Q94527 99-473).
T5 sequence: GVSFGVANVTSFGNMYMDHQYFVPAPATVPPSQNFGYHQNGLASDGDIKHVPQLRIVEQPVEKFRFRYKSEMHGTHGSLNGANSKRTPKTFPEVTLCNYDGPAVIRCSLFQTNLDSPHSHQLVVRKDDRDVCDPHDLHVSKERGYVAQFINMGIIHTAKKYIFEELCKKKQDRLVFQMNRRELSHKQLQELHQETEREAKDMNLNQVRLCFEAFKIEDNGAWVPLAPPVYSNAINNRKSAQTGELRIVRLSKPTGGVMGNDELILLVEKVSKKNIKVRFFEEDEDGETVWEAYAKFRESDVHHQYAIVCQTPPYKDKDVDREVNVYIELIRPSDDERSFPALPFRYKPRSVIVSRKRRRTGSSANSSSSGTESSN

In experiment [6] the target is T6, GST-Aq-NF-kB (Amphimedon queenslandica, UniProt A9Y5G7 2-389).
T6 sequence: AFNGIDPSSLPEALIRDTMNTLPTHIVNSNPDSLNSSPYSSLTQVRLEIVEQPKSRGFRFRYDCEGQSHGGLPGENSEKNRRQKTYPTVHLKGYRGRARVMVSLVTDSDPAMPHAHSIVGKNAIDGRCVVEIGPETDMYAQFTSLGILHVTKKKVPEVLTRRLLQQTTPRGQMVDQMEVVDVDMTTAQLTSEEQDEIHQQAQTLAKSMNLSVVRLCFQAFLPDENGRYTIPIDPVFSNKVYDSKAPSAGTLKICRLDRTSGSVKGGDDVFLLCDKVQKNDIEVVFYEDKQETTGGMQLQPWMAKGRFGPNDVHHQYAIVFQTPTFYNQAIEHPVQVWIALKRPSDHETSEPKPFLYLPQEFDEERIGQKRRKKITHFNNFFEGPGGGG

In experiment [7] the target is GST-Hu-p50 (Homo sapiens, UniProt P19838 7-356).
GST-Hu-p50, sequence (P19838 7-356): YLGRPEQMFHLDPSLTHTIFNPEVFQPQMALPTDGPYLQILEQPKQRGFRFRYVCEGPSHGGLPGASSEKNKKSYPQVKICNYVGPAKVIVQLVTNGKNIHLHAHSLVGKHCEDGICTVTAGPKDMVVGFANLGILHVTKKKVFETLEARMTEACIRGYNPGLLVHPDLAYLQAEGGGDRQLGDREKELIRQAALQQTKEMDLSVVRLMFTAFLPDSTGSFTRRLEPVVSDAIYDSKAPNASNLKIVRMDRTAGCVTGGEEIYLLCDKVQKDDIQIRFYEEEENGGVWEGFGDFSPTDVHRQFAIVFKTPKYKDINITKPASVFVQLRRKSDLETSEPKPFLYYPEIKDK

Substitutions are numbered along the chain they refer to.

For “CCGATTAACATCAGGGGTAATTATGATGTTAATCGGGTCTTGATTCGCTTGACGCTGCTG”, the binding signal in experiment [1] is 3.8 z-score; in experiment [2] it was 4.02 z-score; in experiment [3], 4.62 z-score; in experiment [4], 6.05 z-score; in experiment [5], 2.03 z-score; in experiment [6], 3.96 z-score. Further, the binding signal in experiment [7] worked out at 4.51 z-score.
With “CCGATTAACATCAAGGGACCCCCTGATGTTAATCGGGTCTTGATTCGCTTGACGCTGCTG”, the binding signal in experiment [1] stood at 5.77 z-score; in experiment [2], 3.16 z-score; in experiment [3], 3.36 z-score; in experiment [4] it was 2.03 z-score; in experiment [5], 7.64 z-score; in experiment [6], 4.72 z-score. This sequence registered a binding signal in experiment [7] of 3.57 z-score.
With “CCGATTAACATCAGGGGAGTTACTGATGTTAATCGGGTCTTGATTCGCTTGACGCTGCTG”, the binding signal came to 5.46 z-score in experiment [1]; 4.25 z-score in experiment [2]; 4.83 z-score in experiment [3]; 3.43 z-score in experiment [4]; 7.83 z-score in experiment [5]; 5.17 z-score in experiment [6]. In experiment [7], the binding signal is 4.45 z-score.
With “CCGATTAACATCACGGGAATTCCTGATGTTAATCGGGTCTTGATTCGCTTGACGCTGCTG”, the binding signal in experiment [1] is 7.73 z-score; in experiment [2], 7.86 z-score; in experiment [3], 5.2 z-score; in experiment [4], 5.35 z-score; in experiment [5] it was 8.07 z-score; in experiment [6], 8.38 z-score. The same sequence gave a binding signal in experiment [7] of 4.61 z-score.
Consider “CCGATTAACATCAGGAGTGTCCCTGATGTTAATCGGGTCTTGATTCGCTTGACGCTGCTG”, for which the binding signal in experiment [1] is 2.12 z-score; in experiment [2], 2.48 z-score; in experiment [3] it was 1.44 z-score; in experiment [4] it was 1.05 z-score; in experiment [5] it was 1.23 z-score; in experiment [6], 4.83 z-score. In addition, the binding signal in experiment [7] is 1.29 z-score.
Take “CCGATTAACATCAAAATCCCAGGTGATGTTAATCGGGTCTTGATTCGCTTGACGCTGCTG”: the binding signal in experiment [1] amounted to 2.06 z-score; in experiment [2], 1.42 z-score; in experiment [3] it was 1.85 z-score; in experiment [4], 1.6 z-score; in experiment [5], 5.57 z-score; in experiment [6], 2.06 z-score. The binding signal in experiment [7] was 3.17 z-score.
With “CCGATTAACATCAAACTACCCCCTGATGTTAATCGGGTCTTGATTCGCTTGACGCTGCTG”, the binding signal in experiment [1] was 5.45 z-score; in experiment [2], 4.01 z-score; in experiment [3] it was 4.35 z-score; in experiment [4], 5.82 z-score; in experiment [5], 2.49 z-score; in experiment [6], 4.3 z-score. In experiment [7], this sequence registered a binding signal of 4.12 z-score.
As for “CCGATTAACATCAGGGGGATCCATGATGTTAATCGGGTCTTGATTCGCTTGACGCTGCTG”, the binding signal in experiment [1] was found to be 7.42 z-score; in experiment [2], 5.12 z-score; in experiment [3], 6.25 z-score; in experiment [4] it was 4.25 z-score; in experiment [5] it was 7.45 z-score; in experiment [6], 5.46 z-score. The same sequence came in with a binding signal in experiment [7] of 5.74 z-score.
Regarding “CCGATTAACATCAGGGAAATCCCTGATGTTAATCGGGTCTTGATTCGCTTGACGCTGCTG”, the binding signal turned out to be 9.75 z-score in experiment [1]; 11.4 z-score in experiment [2]; 9.68 z-score in experiment [3]; 4.02 z-score in experiment [4]; 10.3 z-score in experiment [5]; 10.9 z-score in experiment [6]. In experiment [7], this sequence showed a binding signal of 7.17 z-score.
In the case of “CCGATTAACATCAAGTTTCCCCCTGATGTTAATCGGGTCTTGATTCGCTTGACGCTGCTG”, the binding signal in experiment [1] turned out to be 8.07 z-score; in experiment [2], 8.22 z-score; in experiment [3], 11.2 z-score; in experiment [4], 11.4 z-score; in experiment [5] it was 4.83 z-score; in experiment [6], 6.51 z-score. This sequence displayed a binding signal in experiment [7] of 7.11 z-score.
Consider “CCGATTAACATCAGATTTCCCCATGATGTTAATCGGGTCTTGATTCGCTTGACGCTGCTG”, for which the binding signal turned out to be 7.4 z-score in experiment [1]; 8.26 z-score in experiment [2]; 9.52 z-score in experiment [3]; 8.5 z-score in experiment [4]; 3.76 z-score in experiment [5]; 5.45 z-score in experiment [6]. This sequence also gave a binding signal in experiment [7] of 6.16 z-score.
On to “CCGATTAACATCACCCGTTCCCCTGATGTTAATCGGGTCTTGATTCGCTTGACGCTGCTG”, for which the binding signal is 5.61 z-score in experiment [1]; 4.83 z-score in experiment [2]; 6.11 z-score in experiment [3]; 4.75 z-score in experiment [4]; 1.99 z-score in experiment [5]; 3.78 z-score in experiment [6]. The binding signal in experiment [7] was 3.85 z-score.
“CCGATTAACATCAGGGGGATTACTGATGTTAATCGGGTCTTGATTCGCTTGACGCTGCTG”: the binding signal in experiment [1] came to 8.76 z-score; in experiment [2], 7.64 z-score; in experiment [3], 8.21 z-score; in experiment [4] it was 5.85 z-score; in experiment [5], 9.03 z-score; in experiment [6], 6.92 z-score. This sequence also gave a binding signal in experiment [7] of 7.22 z-score.
“CCGATTAACATCAGGGGGTCCACTGATGTTAATCGGGTCTTGATTCGCTTGACGCTGCTG”: the binding signal in experiment [1] worked out at 4.33 z-score; in experiment [2] it was 2.44 z-score; in experiment [3], 2.96 z-score; in experiment [4] it was 1.99 z-score; in experiment [5], 7.96 z-score; in experiment [6] it was 4.83 z-score. In experiment [7], this sequence had a binding signal of 3.28 z-score.
For “CCGATTAACATCACCACCCCCCCTGATGTTAATCGGGTCTTGATTCGCTTGACGCTGCTG”, the binding signal in experiment [1] worked out at 4.06 z-score; in experiment [2] it was 3.75 z-score; in experiment [3], 3.44 z-score; in experiment [4], 3.56 z-score; in experiment [5], 4.58 z-score; in experiment [6], 3.75 z-score. For the same sequence, the binding signal in experiment [7] came to 4.06 z-score.
As to “CCGATTAACATCACATGTTTCCCTGATGTTAATCGGGTCTTGATTCGCTTGACGCTGCTG”, the binding signal in experiment [1] amounted to 2.33 z-score; in experiment [2] it was 3.31 z-score; in experiment [3], 4.21 z-score; in experiment [4] it was 4.5 z-score; in experiment [5], 1.48 z-score; in experiment [6] it was 4.01 z-score. The sequence further yielded a binding signal in experiment [7] of 1.17 z-score.
As to “CCGATTAACATCAGGGGGTGCACTGATGTTAATCGGGTCTTGATTCGCTTGACGCTGCTG”, the binding signal in experiment [1] amounted to 3.65 z-score; in experiment [2], 2.71 z-score; in experiment [3] it was 3.9 z-score; in experiment [4], 2.55 z-score; in experiment [5], 6.6 z-score; in experiment [6] it was 4.95 z-score. This sequence also displayed a binding signal in experiment [7] of 4.23 z-score.
As for “CCGATTAACATCAATTCACCCCCTGATGTTAATCGGGTCTTGATTCGCTTGACGCTGCTG”, the binding signal in experiment [1] came out at 4.01 z-score; in experiment [2] it was 3.65 z-score; in experiment [3] it was 4.82 z-score; in experiment [4] it was 6.74 z-score; in experiment [5], 3.16 z-score; in experiment [6], 4.11 z-score. The sequence further gave a binding signal in experiment [7] of 4.31 z-score.
As to “CCGATTAACATCAGGAATGCCCCTGATGTTAATCGGGTCTTGATTCGCTTGACGCTGCTG”, the binding signal was 5.19 z-score in experiment [1]; 6.58 z-score in experiment [2]; 3.31 z-score in experiment [3]; 1.64 z-score in experiment [4]; 5.92 z-score in experiment [5]; 7.72 z-score in experiment [6]. Also, the binding signal in experiment [7] is 5.39 z-score.
